A short description of assay [1]: NCI Yeast Anticancer Drug Screen. Data for the rad50 strain (AID 155).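 Also: 0% = growth of vehicle-only cultures of the same strain.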 The note with it: S. cerevisiae rad50 strain growth inhibition; at 50.0 µM; stronger effect = higher value. The method, boiled down: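 A DNA repair-deficient yeast mutant serves as the test organism; compound-induced growth inhibition is calculated against vehicle-treated cells.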
Assay [2] can be described thus: NCI Yeast Anticancer Drug Screen. Data for the mec2-1 strain (AID 157). As to conditions: S. cerevisiae mec2-1 strain, at 50.0 µM, stronger effect = higher value. The method, boiled down: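 Mutant yeast (mec2-1) grown with compound; growth inhibition relative to vehicle control reported.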
Assay [3] is described as follows: NCI Yeast Anticancer Drug Screen. Data for the sgs1 mgt1 strain (AID 161).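 Also: 0% = growth of cultures given vehicle only.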 The note with it: S. cerevisiae sgs1 mgt1 strain, at 50.0 µM, stronger effect = higher value. The method in brief:
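Yeast cells carrying a defined DNA-repair defect were exposed to test compounds. Growth inhibition was measured relative to vehicle-treated controls.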

Assay [4] in a line: NCI Yeast Anticancer Drug Screen. Data for the cln2 rad14 strain (AID 165).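 Also: 0% = growth equal to vehicle treated cultures.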 As to conditions: S. cerevisiae cln2 rad14 strain, at 50.0 µM, stronger effect = higher value. The method in brief:
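Readout is yeast growth inhibition versus vehicle-treated controls, using a strain with cln2 and rad14 alterations exposed to compound.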

A short description of assay [5]: NCI Yeast Anticancer Drug Screen. Data for the bub3 strain (AID 167). As to conditions: S. cerevisiae bub3 mutant strain, at 50.0 µM, stronger effect = higher value. The method in brief: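 Inhibition values come from growth of compound-treated mutant yeast normalised to vehicle-treated controls.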
Assay [6] can be described thus: NCI Yeast Anticancer Drug Screen. Data for the mlh1 rad18 strain (AID 175). As to conditions: S. cerevisiae mlh1 rad18 strain growth inhibition; at 50.0 µM; stronger effect = higher value. The method, boiled down: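 Genetically defined yeast (DNA repair-deficient) exposed to compounds; growth inhibition determined relative to vehicle.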

The structures appear in SMILES notation. About 79,000 compounds went through this panel and 15% of them were active in at least one assay; those are over-represented in the sample as a whole. Values without a mark were called inactive. The source made the active and inactive calls. Rule as the data show it: active = growth inhibition above about 70%; inactive = the rest. *1 amine or outer side, *2 acyl side, *3 side chain or, on linkers, in order; H or OH if unused. Where a SMILES comes first, the peptide text is derived from it. Bridges are numbered along the chain shown (N, C = ends). Roman numbers before positions name the chains, in order. [ ]: non-standard residue; d: D form. Actinocin(1to9) = Cc1c2oc3c(C)ccc(C(=O)[*:2])c3nc-2c(C(=O)[*:1])c(N)c1=O; NMeV = CN[CH](C(=O)O)C(C)C; Aze = O=C(O)[CH]1CCN1; Sar = CNCC(=O)O

For `O=C(/C(=C/c1ccc(Cl)cc1)c1ccccc1)c1ccccc1`, the growth inhibition in assay [1] is 9.2%; in assay [2] it was -28.4%; in assay [3], 6.45%; in assay [4], 13.9%; in assay [5] it was -21.1%; in assay [6], -2.75%.

Turning to `N#C/C(=C\c1ccc(Cl)cc1)C(=O)N/N=C/c1ccc(Cl)cc1`, the growth inhibition is 24.6% in assay [1]; 27.1% in assay [2]; 33% in assay [3]; 1.35% in assay [4]; 5.75% in assay [5]; 27.9% in assay [6].

For the compound `CCN(CC)C(=O)c1ccc(O)c(OC)c1`, the growth inhibition in assay [1] was 17.7%; in assay [2] it was 17%; in assay [3] it was 7.3%; in assay [4], 7.65%; in assay [5] it was -7.3%; in assay [6], -4.3%.

Regarding `Cc1c2oc3c(C)ccc(C(=O)NC4C(=O)NC(C(C)C)C(=O)N5CCCC5C(=O)N(C)CC(=O)N(C)C(C(C)C)C(=O)OC4C)c3nc-2c(C(=O)NC2C(=O)NC(C(C)C)C(=O)N3CCC3C(=O)N(C)CC(=O)N(C)C(C(C)C)C(=O)OC2C)c(N)c1=O` (stereo not given) (I: TV[Aze][Sar][NMeV] / II: TVP[Sar][NMeV]; ester I:1-I:C, II:1-II:C; linker I:N-II:N via Actinocin(1to9); configuration not given here), the growth inhibition is 90.3% (active) in assay [1]; 92.2% (active) in assay [2]; 92.5% (active) in assay [3]; 86.8% (active) in assay [4]; 89% (active) in assay [5]; 90% (active) in assay [6].

Regarding `Cc1cc(=O)[nH]c(=O)[nH]1`, the growth inhibition in assay [1] is 5.85%; in assay [2], -7.55%; in assay [3], -16.6%; in assay [4], -4.15%; in assay [5] it was -17.7%; in assay [6] it was -5.4%.

As for `C=CCCCCCCCCCOC=O`, the growth inhibition in assay [1] was -12.1%; in assay [2] it was -5.2%; in assay [3], 1.25%; in assay [4], -19.8%; in assay [5] it was 34.3%; in assay [6], 3.2%.

As to `O=C(/C=C/c1ccc(O)c(O)c1)OC1CC(O)(C(=O)O)CC(O)C1O` (stereo not given), the growth inhibition is 4.75% in assay [1]; 5.9% in assay [2]; 7.85% in assay [3]; 11.4% in assay [4]; -2.75% in assay [5]; 17.7% in assay [6].

For `COc1c2cc3c(cc2nc2occc12)OCO3`, the growth inhibition is 1.1% in assay [1]; -5.35% in assay [2]; -9.3% in assay [3]; 2.6% in assay [4]; -11.2% in assay [5]; 5.55% in assay [6].

Take `CN(C)c1ccc(/C=C2\Cc3ccccc3C2=O)cc1Br`: the growth inhibition in assay [1] is 19.6%; in assay [2], -8%; in assay [3], 1.45%; in assay [4], 0.95%; in assay [5], -8.55%; in assay [6], 12.4%.

On to `O=[N+]([O-])c1ccc2nc(Cl)cnc2c1`, for which the growth inhibition in assay [1] was 25.2%; in assay [2] it was 31.2%; in assay [3], 16.5%; in assay [4] it was -5.2%; in assay [5], 3.8%; in assay [6] it was 38.6%.

For the compound `c1ccc2c(c1)SCCc1nncn1-2`, the growth inhibition was -6.6% in assay [1]; 7.3% in assay [2]; -1.4% in assay [3]; -24.4% in assay [4]; 8.5% in assay [5]; 4.95% in assay [6].

In the case of `COC(=O)c1nnn(-c2cccc(Cl)c2)c1C(=O)c1ccc(Cl)c(Cl)c1`, the growth inhibition is -6.55% in assay [1]; 5.55% in assay [2]; 7.5% in assay [3]; -5.25% in assay [4]; -8.9% in assay [5]; 11.8% in assay [6].

In the case of `N#CC1=C(N2CCCC2)NC(=O)CC1=O`, the growth inhibition is 0% in assay [1]; -4.4% in assay [2]; -0.6% in assay [3]; 35.6% in assay [4]; 7.2% in assay [5]; 1.4% in assay [6].

Regarding `Nc1ncc2c(n1)-c1ccccc1OC2N1CCOCC1` (stereo not given), the growth inhibition in assay [1] was 28%; in assay [2] it was 2.15%; in assay [3], -0.45%; in assay [4] it was 2%; in assay [5], -22.6%; in assay [6], -7.8%.

In the case of `OC1CC2C3CCC(C3)C2C1O` (stereo not given), the growth inhibition in assay [1] was -11.8%; in assay [2] it was -6.35%; in assay [3] it was -10.4%; in assay [4] it was -7.45%; in assay [5], 9.55%; in assay [6], -2.95%.

As for `CN(Cc1nc2c(N)nc(N)nc2nc1N)c1ccc(C(=O)NC(CCC(=O)O)C(=O)O)cc1` (stereo not given), the growth inhibition was 7.65% in assay [1]; 42.2% in assay [2]; 22.3% in assay [3]; -7.4% in assay [4]; -1.95% in assay [5]; -26.1% in assay [6].

For the compound `NNc1nc2ccccc2[nH]1`, the growth inhibition is 16.6% in assay [1]; -0.1% in assay [2]; -34.9% in assay [3]; -14.4% in assay [4]; 8.9% in assay [5]; 8.85% in assay [6].

As to `CCOC(=O)COS(=O)(=O)C(F)(F)F`, the growth inhibition was 21.6% in assay [1]; -12.7% in assay [2]; -11.4% in assay [3]; 2.95% in assay [4]; 3.5% in assay [5]; -10.7% in assay [6].

In the case of `O=C(N=c1nc(NC(=O)c2ccccc2)ss1)c1ccccc1`, the growth inhibition in assay [1] is -0.25%; in assay [2], 7.7%; in assay [3], -2.8%; in assay [4], -42.2%; in assay [5], -17.1%; in assay [6], 13.2%.

As for `CNCc1ccccc1[N+](=O)[O-]`, the growth inhibition is 6.75% in assay [1]; -3.95% in assay [2]; -3.9% in assay [3]; -9.95% in assay [4]; 3.7% in assay [5]; -0.3% in assay [6].

The record behind these values is PubChem BioAssay (NCI).
